TDP1 cell CPT = DT40-hTDP1 cell growth loss with CPT | chicken DT40 Tdp1-/-;hTDP1 cells + 20 nM CPT, ATP luminescence, 48 h | Potency, µM (top dose mostly 46.2 µM), for inactives: at the highest dose activity change, negative = growth inhibition, hits mostly inhibitors | hit rate 12% among 420,000; further: nearly all actives have a fitted effect of over 55% in size
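Cell growth measured by CellTiter-Glo luminescence after a minimum 48 h, 37 C compound exposure with 20 nM CPT in Tdp1-knockout DT40 cells stably expressing hTDP1, seeded 400/well; qHTS titration format.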
KAT2A inh = GCN5L2 (KAT2A) acetyltransferase inhibition | Q92830 | GCN5L2 HAT assay, ThioGlo1 CoA-SH fluorescence | Potency, µM (top dose mostly 58.9 µM), without a hit: at the top dose activity change, negative = inhibition, most hits filed as inhibitors | hit rate 0.21% among 390,000 | AID 504327
Target sequence (Q92830 whole entry, looked up): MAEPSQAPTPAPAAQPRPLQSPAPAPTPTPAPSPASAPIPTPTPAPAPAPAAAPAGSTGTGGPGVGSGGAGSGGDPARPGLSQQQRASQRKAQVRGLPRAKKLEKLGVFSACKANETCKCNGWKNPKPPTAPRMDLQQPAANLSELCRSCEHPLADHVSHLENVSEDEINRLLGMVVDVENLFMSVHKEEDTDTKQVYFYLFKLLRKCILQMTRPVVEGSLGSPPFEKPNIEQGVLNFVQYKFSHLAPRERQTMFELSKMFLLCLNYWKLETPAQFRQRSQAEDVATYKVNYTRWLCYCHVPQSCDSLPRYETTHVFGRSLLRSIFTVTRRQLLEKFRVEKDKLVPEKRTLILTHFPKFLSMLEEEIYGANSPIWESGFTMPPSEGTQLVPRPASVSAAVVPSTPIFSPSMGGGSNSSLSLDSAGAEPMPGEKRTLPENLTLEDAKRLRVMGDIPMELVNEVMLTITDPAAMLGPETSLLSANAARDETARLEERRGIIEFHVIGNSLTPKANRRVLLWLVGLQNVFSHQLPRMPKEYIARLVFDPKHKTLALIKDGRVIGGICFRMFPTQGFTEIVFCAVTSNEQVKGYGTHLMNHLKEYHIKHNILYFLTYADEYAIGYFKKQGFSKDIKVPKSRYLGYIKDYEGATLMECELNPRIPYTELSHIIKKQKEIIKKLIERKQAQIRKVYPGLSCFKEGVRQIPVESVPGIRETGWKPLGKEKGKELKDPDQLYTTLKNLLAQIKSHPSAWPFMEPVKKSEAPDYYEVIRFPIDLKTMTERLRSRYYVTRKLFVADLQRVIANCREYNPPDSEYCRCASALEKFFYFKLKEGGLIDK
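Fluorescence readout, Ex340nm/Em540nm: ThioGlo1 (50uM final) reacts with free CoA thiol released as 20nM GCN5L2 acetylates H3(1-25) peptide (75uM) using acetyl-CoA (70uM). Compound and enzyme sat 15 min beforehand; 20 min room-temperature reaction.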
VDR inh = inhibitors of human vitamin D receptor | P11473 | VDR-SRC2-3 peptide fluorescence polarization, 2 h | Potency, µM, without a hit: max response, negative = inhibition, actives largely listed as inhibitors | hit rate 0.93% among 400,000 | AID 504847
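Fluorescence polarization assay of small-molecule disruption of VDR binding to coregulator peptide SRC2-3. Compounds and controls pin-transferred, then read after 2 h incubation at ambient room temperature.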
TDP1 inh = blocks human tyrosyl-DNA phosphodiesterase 1. recombinant TDP1, AlphaScreen DNA substrate cleavage. Potency, µM (top dose mostly 130 µM), without a hit: top-dose activity change, negative = inhibition, usual class: inhibitors. AID 485290. hit rate 0.28% among 350,000; further: nearly all actives have a fitted effect of over 40% in size
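Signal: AlphaScreen proximity between streptavidin donor and anti-FITC acceptor beads on intact substrate. Reaction: Tdp1 1 nM, substrate 15 nM final, 5 min RT after 15 min compound preincubation.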
TDP1 cell noCPT = qHTS for Inhibitors of human tyrosyl-DNA phosphodiesterase 1 (TDP1): qHTS in cells in absence of CPT | DT40 Tdp1-/- hTDP1 cells, no CPT, ATP luminescence, 48 h | Potency, µM (series often up to 46.2 µM), without a hit: at the top dose activity change, negative = growth inhibition, hits mostly inhibitors | hit rate 15% among 420,000 | AID 686978, 2013; further: nearly all actives have a fitted effect of over 55% in size
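No-CPT arm: Tdp1-/-;hTDP1 DT40 cells (400/well) plus compounds, incubated ≥48 hr at 37 °C. Readout CellTiter-Glo luminescence.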
PLK1 PBD inh = blocks phosphopeptide binding to human PLK1 polo-box domain; hit rate 2.8% among 360,000; Plk1 PBD binding of FITC phosphopeptide, fluorescence polarization; Potency, µM, inactives show max response, negative = inhibition, actives largely listed as inhibitors; AID 720504; P53350; further: series mostly up to about 57 µM; nearly all actives have a fitted effect of over 65% in size
An asterisk follows results filed as active; ? = inconclusive; . = no result given; [ ] = dose if it differs, or a comment. The list is not random: actives were taken first. Their share in the collection is about 18%. The call rests on the fitted dose curve; in most records, active means well fitted curve in the direction sought with a large enough effect; inconclusive means small, poorly fitted or top-dose-only effect, or another doubt; inactive means no such curve, though single readings can be large; an effect the other way counts as inactive or inconclusive. On the % scale 0 is the no-effect control and ±100 the full control effect; potency means the concentration at half of the fitted maximal effect.

SMILES	TDP1 cell CPT	KAT2A inh	VDR inh	TDP1 inh	TDP1 cell noCPT	PLK1 PBD inh
CC(C)c1nc(SCC(=O)NCC2CCCO2)c2c(=O)n(C)c(=O)n(C)c2n1 (stereo unspecified)	-28%	2%	-5%	3%	-23%	-5%
CCOc1ccc(-c2nnn(CC(=O)c3ccc4c(c3)OCCO4)n2)cc1OCC	?	-7%	88%	3%	18µM*	-5%
CCc1nnc(NS(=O)(=O)c2ccc(NC(=O)c3ccc(C#N)cc3)cc2)s1	15%	-5%	5%	.	-30%	0%
CCOc1cc(C2C(C(=O)OC)=C(C)NC3=C2C(=O)c2ccccc23)cc(Br)c1OCC (stereo unspecified)	?	-12%	?	.	5.2µM*	.
C[n+]1ccnc2ccccc21	1.4µM*	.	.	.	4µM*	.
COc1ccccc1N=Nc1nc(-c2ccccc2)c(-c2ccccc2)[nH]1	18µM*	-9%	-17%	11%	16µM*	2%
CCCCOc1ccc(C(=O)N/N=C/c2cn[nH]c2-c2ccc(OC)c(OC)c2)cc1	?	-7%	-4%	7%	?	0%
C/C(=N\NC(=S)NC1CCCCC1)c1cccc(Br)c1	?	-1%	-20%	3%	16µM*	-12%
N/C(=N\c1nc2c(c(=O)[nH]1)CCC2)Nc1cccc2ccccc12	?	-12%	-1%	3%	?	-8%
COc1ccc(Cl)cc1NC(=O)CN1CCN(Cc2ccccc2)CC1	?	-3%	-11%	.	?	4%
COc1ccc(C2c3c(-c4c(C)cc(C)cc4O)n[nH]c3C(=O)N2Cc2ccco2)cc1 (stereo unspecified)	15µM*	-14%	11%	9%	16µM*	.
FC(F)(F)c1ccccc1-c1nc(NCc2cccnc2)c2ccccc2n1	-16%	-17%	?	.	-7%	.
COc1ccccc1Oc1cc(C#N)c(C#N)cc1-n1nnc2ccccc21	23µM*	-3%	-1%	-1%	18µM*	-2%
CC1(C(=O)NCc2cccc3ccccc23)CCN1Cc1ccc(OC(F)(F)F)cc1 (stereo unspecified)	?	.	.	.	?	3%
Cc1[nH]n(-c2ccccc2)c(=O)c1C(C[N+](=O)[O-])c1ccc(F)cc1 (stereo unspecified)	7.3µM*	-5%	?	4%	12µM*	?
COc1ccccc1C(=O)Nc1c(C(=O)c2ccccc2)oc2ccccc12	18µM*	-18%	3%	-3%	?	.
O=C(Nc1nc(-c2cc3ccccc3oc2=O)cs1)c1ccc(Br)o1	-16%	-6%	8%	?	-25%	-16%
O=C1OC(c2ccccc2)=N/C1=C\C=C\c1ccco1	-30%	25µM*	-14%	45µM*	-12%	-15%
CCOC(=O)N/N=C/c1ccc(N2CCOCC2)s1	0%	-4%	0%	2%	-52%	-12%
COc1ccc(-n2c(-c3ccc(Cl)cc3)cc3c2CC(C)(C)CC3=O)c(OC)c1	23µM*	-6%	22%	13%	18µM*	.
C=CCN(c1ccccc1OC)S(=O)(=O)c1cccc(C(=O)NCc2ccco2)c1	0%	1%	-1%	1%	17%	4%
CCOc1ccc(S(=O)(=O)N2CCN(Cc3ccco3)CC2)cc1	?	0%	3%	5%	?	1%
Cc1c(NC(=O)c2ccc(C(=O)Nc3c(C)n(C)n(-c4ccccc4)c3=O)cc2)c(=O)n(-c2ccccc2)n1C	?	-7%	-26%	.	-2%	-22%
Cc1ccc(NC(=O)Cn2c(=O)n(CCC(=O)N3CCc4ccccc4C3)c(=O)c3ccccc32)c(C)c1	21µM*	-5%	17%	-3%	23µM*	.
COc1ccc(N2CCN(c3nc4c(c(=O)n(C)c(=O)n4C)n3Cc3ccccc3)CC2)cc1	23µM*	-4%	2%	12%	?	-6%
SMILES	TDP1 cell CPT	KAT2A inh	VDR inh	TDP1 inh	TDP1 cell noCPT	PLK1 PBD inh
COc1ccc(Cc2noc(=O)[nH]2)cc1	-7%	.	.	.	-23%	-8%
Cc1cc(NC(=O)CCC(=O)N(CC(=O)NCC2CCCO2)c2ccc(C(C)C)cc2)no1 (stereo unspecified)	4%	-1%	-11%	-2%[0.0935 µM]	-9%	-3%
COc1cc(-c2nc3cccc(C)n3c2Nc2ccc3c(c2)OCCO3)ccc1O	?	-3%	1%	5%	?	.
CCOc1ccc(-n2nc(CO)c(C(=O)NCc3cccc(OC)c3)n2)cc1	?	-7%	-3%	5%	?	.
COc1ccc(C(=S)N2CCC(C(N)=O)CC2)cc1Br	-13%	-23%	-7%	0%	-3%	19µM*
CC(C)(C)OC(=O)NCC12C=CC(O1)C1C(=O)N(Cc3ccccc3)C(=O)C12 (stereo unspecified)	?	-5%	4%	5%	?	-9%
CN(C)S(=O)(=O)c1ccc(C(=O)N2CC(=O)Nc3ccc(Br)cc3C2c2ccc(F)cc2)cc1 (stereo unspecified)	?	-16%	-1%	9%	?	.
COc1cccc(/C=C2\CCc3ccccc3C2=O)c1	?	2%	-25%	3%	?	-1%
Cc1cc(C)c(NC(=O)Cn2c(=O)n(CCc3ccccc3)c(=O)c3ccccc32)c(C)c1	15µM*	-6%	2%	-2%	21µM*	.
COC(=O)c1sc(NC(=S)NNC(=O)c2c(Br)c(C)nn2C)c(C(=O)OC)c1C	-7%	?	1%	5%[56.1 µM]	-11%	27µM*
Cc1cc(/C=C2/NC(=O)NC2=O)c(C)n1C	?	-10%	3%	-8%	?	-2%
NC(=O)CSc1nc2scc(-c3ccco3)c2c(=O)n1-c1ccccc1	-26%	-21%	79µM*	-5%	-13%	-21%
COc1ccc(CCn2c(C)c(C(C)=O)c3cc(OC(=O)c4ccco4)ccc32)cc1OC	?	0%	4%	4%	?	24µM*
Cc1ccc(/C=C2\SC(=S)N(CCC(=O)NNC(=O)c3cccnc3)C2=O)cc1	16µM*	-6%	-14%	2%	9.2µM*	-10%
CC[C@@H]1CC2=C(C(=O)OC(C)(C)O2)[C@@H](c2ccc(Cl)cc2)O1	-19%	.	.	.	-22%	-10%
CN(C)c1ccc(C(CNC(=O)c2ccc(C#N)cc2)c2c[nH]c3ccccc23)cc1 (stereo unspecified)	?	-3%	8%	10%	21µM*	4%
CCn1nnnc1NCc1ccc(SC)cc1	-3%	-16%	-7%	.	9%	-1%
